Data as given in PubChem BioAssay AID1159580 (chemical genetic matrix, 2015).
“And” between values parts separate entries of the source, which are not always exact repeats. Equal entries are not always repeated. In all, about 5,500 compounds went through this assay and about 2,000 (36%) were called active. Another 18% or so got no clear call; they are omitted. Rule as the data show it: active = normalized growth mostly below about 0.91 (no sharp cut-off); inconclusive = no clear call, values can overlap the other calls; inactive = mostly above about 0.92. The list shows a part of the results.

Assay: chemical genetic growth profiling, strain panel (AID 1159580);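 also: tested at 20 µM; growth read once vehicle control cultures reached saturation at 30 °C; 1 = growth at the plate median or of vehicle wells; lower values mean less growth of the strain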
Conditions: S. cerevisiae deletion strains, growth OD

Measured: normalized growth

O=c1[nH]c(=O)n(C2C[C@H](O)[C@@H](CO)O2)cc1C(F)(F)F (stereo partly specified)
inactive: locus YAL013W, strain DEP1, active compounds read low 0.992 | locus YAL021C, strain ccr4, active compounds read low 0.999 | locus YAL026C, strain drs2, active compounds read low 0.973 | locus YAL030W, strain snc1, active compounds read low 0.979 | locus YBL061C, strain skt5, active compounds read low 0.974 | locus YBR009C, strain hhf1, active compounds read low 0.981 | locus YBR021W, strain FUR4, active compounds read low 0.968 | locus YBR023C, strain chs3, active compounds read low 0.983 | locus YBR171W, strain sec66, active compounds read low 0.965 | locus YBR229C, strain ROT2, active compounds read low 0.986 | locus YBR231C, strain swc5, active compounds read low 0.976 | locus YBR279W, strain paf1, active compounds read low 0.98 | locus YCL011C, strain gbp2, active compounds read low 0.954 | locus YCL016C, strain dcc1, active compounds read low 0.972 | locus YCL029C, strain bik1, active compounds read low 0.971 | locus YCL069W, strain vba3, active compounds read low 0.994 | locus YCR088W, strain abp1, active compounds read low 0.973 | locus YDL005C, strain med2, active compounds read low 0.964 | locus YDL035C, strain GPR1, active compounds read low 0.986 | locus YDL040C, strain nat1, active compounds read low 0.976 | locus YDL074C, strain BRE1, active compounds read low 0.97 | locus YDL101C, strain DUN1, active compounds read low 0.987 | locus YDL134C, strain PPH21, active compounds read low 1 | locus YDL185W, strain tfp1, active compounds read low 0.962 | locus YDL192W, strain arf1, active compounds read low 0.981 | locus YDR001C, strain nth1, active compounds read low 0.947 | locus YDR069C, strain doa4, active compounds read low 0.95 | locus YDR101C, strain arx1, active compounds read low 0.981 | locus YDR137W, strain rgp1, active compounds read low 0.901 | locus YDR150W, strain NUM1, active compounds read low 0.996 | locus YDR159W, strain sac3, active compounds read low 0.947 | locus YDR162C, strain NBP2, active compounds read low 0.984 | locus YDR195W, strain ref2 0.922 | locus YDR297W, strain sur2, active compounds read low 0.969 | locus YDR318W, strain mcm21, active compounds read low 0.987 | locus YDR334W, strain swr1, active compounds read low 0.964 | locus YDR335W, strain msn5, active compounds read low 0.96 | locus YDR388W, active compounds read low 0.975 | locus YDR392W, strain spt3, active compounds read low 1 | locus YDR502C, strain sam2, active compounds read low 0.979 | locus YEL003W, strain gim4, active compounds read low 0.979 | locus YEL037C, strain rad23, active compounds read low 0.984 | locus YEL061C, strain CIN8 (second series), active compounds read low 0.952 | locus YEL061C, strain CIN8, active compounds read low 0.995 | locus YER015W, strain faa2, active compounds read low 0.972 | locus YER016W, strain bim1, active compounds read low 0.978 | locus YER110C, active compounds read low 0.966 | locus YER111C, strain swi4, active compounds read low 0.976 | locus YER155C, strain BEM2 (second series), active compounds read low 0.957 | locus YER155C, strain BEM2, active compounds read low 0.984 | locus YER167W, strain BCK2, active compounds read low 0.945 | locus YFR010W, strain ubp6, active compounds read low 0.953 | locus YGL078C, strain dbp3, active compounds read low 0.966 | locus YGL086W, strain mad1, active compounds read low 0.979 | locus YGL167C, strain pmr1, active compounds read low 0.968 | locus YGL173C, strain kem1, active compounds read low 0.98 | locus YGL227W, strain vid30, active compounds read low 0.946 | locus YGL240W, strain doc1, active compounds read low 1 | locus YGL248W, strain PDE1, active compounds read low 0.978 | locus YGL253W, strain hxk2, active compounds read low 0.972 | locus YGR078C, strain PAC10, active compounds read low 0.997 | locus YGR135W, strain pre9, active compounds read low 0.969 | locus YGR229C, strain SMI1, active compounds read low 0.963 | locus YGR252W, strain gcn5, active compounds read low 0.971 | locus YHR013C, strain ard1, active compounds read low 0.923 | locus YHR027C, strain rpn1, active compounds read low 0.958 | locus YHR030C, strain SLT2, active compounds read low 0.985 and 1.02 | locus YHR079C, strain IRE1 (second series), active compounds read low 0.974 | locus YHR079C, strain IRE1, active compounds read low 1.03 | locus YHR094C, strain hxt1, active compounds read low 0.983 | locus YHR129C, strain ARP1, active compounds read low 0.987 | locus YHR142W, strain chs7, active compounds read low 0.922 | locus YHR200W, strain rpn10, active compounds read low 0.985 | locus YIL066C, strain RNR3, active compounds read low 0.986 | locus YIL073C, strain SPO22, active compounds read low 0.967 | locus YIL125W, strain kgd1, active compounds read low 0.968 | locus YIR030C, strain dcg1, active compounds read low 0.969 | locus YJL092W, strain hpr5, active compounds read low 0.962 | locus YJL095W, strain BCK1 (second series), active compounds read low 0.962 | locus YJL095W, strain BCK1, active compounds read low 0.969 and 1.01 | locus YJL115W, strain asf1, active compounds read low 0.928 | locus YJL129C, strain trk1, active compounds read low 0.916 | locus YJL134W, strain LCB3, active compounds read low 0.987 | locus YJL154C, strain vps35, active compounds read low 0.975 | locus YJL164C, strain tpk1, active compounds read low 0.968 | locus YJL166W, strain qcr8, active compounds read low 0.953 | locus YJL168C, strain set2, active compounds read low 0.987 | locus YJL187C, strain SWE1 (second series), active compounds read low 0.982 | locus YJR043C, strain POL32, active compounds read low 0.973 | locus YJR066W, strain TOR1, active compounds read low 0.963 | locus YJR075W, strain HOC1, active compounds read low 0.991
